Here are results for 29 compounds from PubChem BioAssay (NCATS).

Results filed as inconclusive are left out. Activity calls are given as the source filed them. The call rests on the fitted dose curve; in most records, active means well fitted cell-killing curve with a large enough effect; inconclusive means small, poorly fitted or top-dose-only effect, or effect the other way; inactive means flat fitted curve, though single readings scatter. Where a SMILES comes first, the peptide text is derived from it. [ ]: non-standard residue; d: D form. Ala(indol-2-yl) = N[C@@H](Cc1cc2ccccc2[nH]1)C(=O)O; Aib = CC(C)(N)C(=O)O
On the % scale 0 is the no-effect control and ±100 the full control effect; potency means the concentration at half of the fitted maximal effect.

For the assay, the system named is C33A. Kind of assay: Primary qHTS to identify gynecologic anti-cancer compounds using libraries of approved drugs and bioactive compounds (AID 1345084). Further: nearly all actives have a fitted effect of over 55% in size. As to conditions: Gynecologic cancer cell panel viability, ATPlite luminescence, 48 h; series mostly up to 57.5 µM. In outline:
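Five-concentration response, 48 h; readout is ATP-driven luciferase luminescence.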
In general terms: qHTS replaces the single test concentration by a dilution series.
`O=C(OC[C@H]1O[C@@H](Oc2ccc(O)cc2CO)[C@H](O)[C@@H](O)[C@@H]1O)c1ccccc1`: the Potency result is “inactive”.

As to `CC(=O)O[C@@H]1[C@@H](O)[C@H]2O[C@@H]3C=C(C)[C@@H](O)C[C@]3(CO)[C@]1(C)[C@]21CO1`, the Potency was 3550 nM (active).

For the compound `CC(C)(NC(=O)[C@@H](N)Cc1ccc(O)cc1)C(=O)N[C@@H](Cc1cc2ccccc2[nH]1)C(=O)N[C@@H](Cc1ccccc1)C(=O)O` (H-Y[Aib][Ala(indol-2-yl)]F-OH), the activity change, negative = cytotoxicity was 17.2% [at 11.6 µM] (inactive).

On to `C=C1[C@@H](C)[C@H]2[C@H](Cc3ccccc3)NC(=O)[C@]23[C@H](OC(C)=O)/C=C/[C@](C)(O)C(=O)[C@@H](C)C/C=C/[C@H]3[C@@H]1O`, for which the Potency result is “inactive”.

`COc1ccc2c3c([nH]c2c1)C(C=C(C)C)N1C(=O)C2CCCN2C(=O)C1C3` (centres undefined): the Potency result is “inactive”.

`C[C@@H]1C[C@@H](O)[C@]2(O)O[C@@H]3C[C@@]4(C=O)C(CC[C@@H]5C4CC[C@]4(C)[C@@](O)(C6=CC(=O)OC6)CC[C@]54O)C[C@H]3OC2O1` (some centres undefined): the Potency is 2820 nM (active).

`CN[C@@H]1C[C@H]2O[C@@](C)([C@@H]1OC)n1c3ccccc3c3c4c(c5c6ccccc6n2c5c31)C(=O)NC4`: the Potency is 1260 nM (active).

Turning to `CC(=O)OC[C@]12C[C@H](OC(=O)CC(C)C)C(C)=C[C@H]1O[C@@H]1[C@H](O)C[C@@]2(C)[C@]12CO2`, the Potency is 2820 nM (active).

As to `COC1CC(O[C@H]2CC[C@]3(C)C4CC[C@]5(C)[C@@H](C6=CC(=O)OC6)[C@@H](OC(C)=O)C[C@]5(O)C4CC[C@@H]3C2)OC(C)C1O[C@@H]1O[C@H](CO)[C@@H](O)[C@H](O)[C@H]1O` (some centres undefined), the Potency was 631 nM (active).

As for `Cc1c(Cl)c(OCC(=O)N2CCN(C)CC2)nc2sc(C(=O)NC3CC3)c(N)c12`, the Potency entry was “inactive”.

Regarding `CO[C@H]1[C@H](O)[C@H](O[C@H]2CC[C@]3(C=O)C4CC[C@]5(C)[C@H](C6=CC(=O)OC6)CC[C@]5(O)C4CC[C@@H]3C2)O[C@@H](C)[C@@H]1O` (some centres undefined), the Potency was 89.1 nM (active).

With `C[C@H]1O[C@@H](O[C@H]2CC[C@]3(C=O)C4CC[C@]5(C)[C@@H](C6=CC(=O)OC6)CC[C@]5(O)[C@@H]4CC[C@]3(O)C2)C[C@@H](O)[C@@H]1O` (some centres undefined), the Potency is 89.1 nM (active).

Take `COC1CC(O[C@H]2CC[C@]3(C=O)C4CC[C@]5(C)[C@@H](C6=CC(=O)OC6)CC[C@]5(O)[C@@H]4CC[C@@H]3C2)OC(C)C1O[C@@H]1O[C@H](CO)[C@@H](O[C@@H]2O[C@H](CO)[C@@H](O)[C@H](O)[C@H]2O)[C@H](O)[C@H]1O` (some centres undefined): the Potency is 178 nM (active).

Consider `C[C@H]1O[C@@H](O[C@H]2CC[C@]3(CO)C4CC[C@]5(C)[C@@H](C6=CC(=O)OC6)CC[C@]5(O)[C@@H]4CC[C@H]3C2)[C@H](O)[C@H](O)[C@@H]1O[C@@H]1O[C@H](CO)[C@@H](O)[C@H](O)[C@H]1O` (some centres undefined), for which the Potency is 1120 nM (active).

Consider `CC1=C[C@H]2O[C@@H]3[C@H](O)[C@@H](O)[C@](C)([C@@]2(CO)C[C@@H]1O)[C@]31CO1`, for which the Potency was 10000 nM (active).

Turning to `C[C@H]1O[C@@H](n2cnc3c(N)ncnc32)C[C@@H]1O`, the Potency entry is “inactive”.

In the case of `OCc1nnc2n1-c1ccc(Cl)cc1C(c1ccccc1Cl)=NC2`, the Potency entry is “inactive”.

`CC[C@H]1C2CC3[C@@H]4N(C)c5ccccc5[C@]45C[C@@H]([C@H]2[C@H]5O)N3[C@@H]1O`: the Potency result is “inactive”.

Take `CO[C@@H]1C[C@H](O[C@H]2CC[C@@]3(C)C(CCC4C3CC[C@]3(C)[C@@H](C5=CC(=O)OC5)[C@@H](OC(C)=O)CC43O)C2)O[C@H](C)[C@@H]1O[C@H]1O[C@H](CO[C@@H]2O[C@H](CO)[C@@H](O)[C@H](O)[C@H]2O)[C@@H](O)[C@H](O)[C@H]1O` (some centres undefined): the Potency was 631 nM (active).

On to `CC[C@@]1(O)C(=O)OCc2c1cc1n(c2=O)Cc2cc3c(OC)cccc3nc2-1`, for which the Potency was 631 nM (active).

As to `CC(=O)O[C@H]1CC[C@@]2(CI)C(=CC[C@@H]3[C@@H]2CC[C@]2(C)C(=O)CC[C@@H]32)C1`, the Potency result is “inactive”.

With `C[C@H](CCC(=O)O)C[C@H](C)C[C@H](C)C(=O)/C=C(\O)[C@H](C)C[C@H](C)C/C=C/[C@@H](C)[C@@H](O)[C@@H](C)[C@@H](O)C[C@@H]1CC[C@@](C)([C@H]2CC[C@@](C)([C@@H](C)O)O2)O1`, the Potency entry is “inactive”.

Take `C[C@H]1C/C=C/[C@H]2[C@@H]3O[C@]3(C)[C@@H](C)[C@H]3[C@H](Cc4ccccc4)NC(=O)[C@]32OC(=O)O/C=C/[C@@](C)(O)C1=O`: the Potency result was “inactive”.

For the compound `CC(C)(C)[C@]1(O)C[C@@H]2OC(=O)C[C@@]23C(=O)O[C@@H]2OC(=O)[C@@H](O)[C@]213`, the Potency entry was “inactive”.

Turning to `N#CC(O[C@@H]1O[C@H](CO)[C@@H](O)[C@H](O)[C@H]1O)c1ccccc1` (some centres undefined), the Potency entry is “inactive”.

As to `COC1CC(O[C@H]2CC[C@]3(C)C4CC[C@]5(C)[C@@H](C6=CC(=O)OC6)[C@@H](OC(C)=O)C[C@]5(O)C4CC[C@@H]3C2)OC(C)C1O` (some centres undefined), the Potency is 891 nM (active).

In the case of `CC(=O)O[C@H]1CN2CCC1CC2`, the Potency entry was “inactive”.

In the case of `CC(=O)OC[C@]12C[C@H](O)C(C)=C[C@H]1O[C@@H]1[C@H](O)[C@@H](OC(C)=O)[C@@]2(C)[C@]12CO2`, the Potency is 447 nM (active).

On to `CC[C@@H]1C[C@H]2CC[C@H](O2)[C@H](C)C(=O)O[C@@H](C)C[C@@H]2CC[C@@H](O2)[C@@H](C)C(=O)O[C@H](CC)C[C@H]2CC[C@H](O2)[C@H](C)C(=O)O[C@@H](C)C[C@@H]2CC[C@@H](O2)[C@@H](C)C(=O)O1`, for which the Potency was 316 nM (active).
